DT40 TDP1 CPT – qHTS for Inhibitors of human tyrosyl-DNA phosphodiesterase 1 (TDP1): qHTS in cells in presence of CPT; actives 12% (n = 420,000); chicken DT40 Tdp1-/-;hTDP1 cells + 20 nM CPT, ATP luminescence, 48 h; Potency, µM (top dose mostly 46.2 µM), inactives show top-dose activity change, negative = growth inhibition, usual class: inhibitors; note: nearly all actives have a fitted effect of over 55% in size
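Chicken DT40 Tdp1-/- cells stably complemented with human TDP1 were seeded at 400 cells/well in medium containing 20 nM camptothecin, exposed to pin-transferred compounds, and grown at 37 °C for at least 48 hr. Viability was read as ATP luminescence.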
TDP1 block – qHTS Assay for Inhibitors of Tyrosyl-DNA Phosphodiesterase (TDP1). Tyrosyl-DNA phosphodiesterase 1 (Homo sapiens), Q9NUW8. recombinant TDP1, AlphaScreen DNA substrate cleavage. Potency, µM (doses to about 130 µM), for inactives: at the top dose activity change, negative = inhibition, hits mostly inhibitors. actives 0.28% (n = 350,000). AID 485290, 2010; note: nearly all actives have a fitted effect of over 40% in size
Target sequence (Q9NUW8 whole entry, looked up): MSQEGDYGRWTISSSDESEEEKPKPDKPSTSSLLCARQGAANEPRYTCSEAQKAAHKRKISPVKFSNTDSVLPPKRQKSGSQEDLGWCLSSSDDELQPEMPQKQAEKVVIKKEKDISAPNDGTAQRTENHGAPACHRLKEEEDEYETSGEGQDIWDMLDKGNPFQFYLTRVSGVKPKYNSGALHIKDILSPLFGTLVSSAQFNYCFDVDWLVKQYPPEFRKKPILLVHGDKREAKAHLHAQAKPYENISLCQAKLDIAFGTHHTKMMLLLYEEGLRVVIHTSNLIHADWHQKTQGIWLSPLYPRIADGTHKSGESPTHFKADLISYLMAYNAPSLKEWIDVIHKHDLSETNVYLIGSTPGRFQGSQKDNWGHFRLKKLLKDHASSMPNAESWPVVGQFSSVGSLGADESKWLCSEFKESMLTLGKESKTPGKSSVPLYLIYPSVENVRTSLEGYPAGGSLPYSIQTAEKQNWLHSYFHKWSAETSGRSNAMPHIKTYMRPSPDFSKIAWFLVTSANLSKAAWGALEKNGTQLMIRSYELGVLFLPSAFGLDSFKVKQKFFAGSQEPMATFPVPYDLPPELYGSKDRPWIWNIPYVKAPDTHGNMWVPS
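Signal: AlphaScreen proximity between streptavidin donor and anti-FITC acceptor beads on intact substrate. Reaction: Tdp1 1 nM, substrate 15 nM final, 5 min RT after 15 min compound preincubation.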
TDP1 cell noCPT – qHTS for Inhibitors of human tyrosyl-DNA phosphodiesterase 1 (TDP1): qHTS in cells in absence of CPT | AID 686978, 2013 | Potency, µM (titrated, usually from 46.2 µM), for inactives: at the top dose activity change, negative = growth inhibition, most hits filed as inhibitors | actives 15% (n = 420,000) | DT40 Tdp1-/- hTDP1 cells, no CPT, ATP luminescence, 48 h; note: nearly all actives have a fitted effect of over 55% in size
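Luminescent ATP content (CellTiter-Glo) served as the growth readout. Knockout chicken DT40 cells expressing human TDP1 were exposed to compounds without camptothecin for a minimum 48 hr at 37 °C.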
VP16 counter – VP16 counterscreen qHTS for inhibitors of ROR gamma transcriptional activity; Drosophila S2 Gal4-VP16 UAS-luciferase, luminescence, 20 h; Potency, µM (series often up to 53.6 µM), for inactives: at the top dose activity, negative = inhibition, hits mostly inhibitors; actives 3.5% (n = 310,000); AID 2546, 2010;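 note: Gal4-VP16 expression switched on by copper sulfate through the metallothionein promoter; nearly all actives have a fitted effect of over 50% in size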
RORgamma inh – qHTS for inhibitors of ROR gamma transcriptional activity; Potency, µM (highest dose often 53.6 µM), for inactives: at the top dose activity change, negative = inhibition, hits mostly inhibitors; Drosophila S2 Gal4-RORgamma UAS-luciferase reporter, 20 h; actives 5.4% (n = 310,000); Nuclear receptor ROR-gamma (Mus musculus), P51450; note: nearly all actives have a fitted effect of over 60% in size
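ROR gamma transcriptional activity was tracked as Gal4-UAS luciferase output in stably transfected Drosophila Schneider cells, with compound added 1 hr before 700 uM copper sulfate induction and a 20 hr ambient-temperature incubation.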
* marks the source's active call; other numbers are inactive results; [ ] = remark or other dose. The list is not random: actives were taken first. Their share in the collection is about 19%. Calls come from the whole dose curve; as a rule, active = well fitted curve in the direction sought with a large enough effect; inconclusive = small, poorly fitted or top-dose-only effect, or another doubt; inactive = no such curve, though single readings can be large; an effect the other way counts as inactive or inconclusive. % is set by controls: 0 for no effect and ±100 for the full control effect; potency is the fitted concentration of half-maximal effect.

N#Cc1ccc(-c2csc(NC(=O)C3CC3)n2)cc1 was read as DT40 TDP1 CPT 0.73µM*, TDP1 block 1%, TDP1 cell noCPT 0.37µM*, VP16 counter 8% and RORgamma inh 15%.
`CSc1cccc(Nc2cc(C(=O)NCCCN(C)c3ccccc3)c3ccccc3n2)c1` gave DT40 TDP1 CPT 15µM*, TDP1 block 6% and TDP1 cell noCPT 13µM*.
O=C(NC1CCCCC1)C(c1ccccc1)N1CCCC1 (centres undefined) was read as DT40 TDP1 CPT 1%, TDP1 block 4%, TDP1 cell noCPT -13%, VP16 counter -1% and RORgamma inh -4%.
For COc1ccc(NC(=O)C2CCCN(C(=O)c3cnn(-c4ccccc4)c3-n3cccc3)C2)cc1 (centres undefined) the results were DT40 TDP1 CPT inconclusive, TDP1 block 0% and TDP1 cell noCPT 10µM*.
Screening NS(=O)(=O)c1cccc(NC(=O)CCC(=O)c2cccs2)c1 returned DT40 TDP1 CPT -21%, TDP1 cell noCPT -10%, VP16 counter -1% and RORgamma inh 8%.
c1ccc2nc(-c3ccc(N4CCOCC4)cc3)ccc2c1 was read as DT40 TDP1 CPT -21%, TDP1 block 1%, TDP1 cell noCPT -23%, VP16 counter 1.3µM* and RORgamma inh 1.4µM*.
`CCCCn1c(C2CCCCC2)nc2cc3[nH]c(=O)c(C(C)C)nc3cc21` gave DT40 TDP1 CPT inconclusive, TDP1 cell noCPT inconclusive, VP16 counter 1% and RORgamma inh 1%.
For CCOC(=O)Cn1c(=O)n(Cc2ccccc2)c(=O)c2cccnc21 the results were DT40 TDP1 CPT -5%, TDP1 cell noCPT -7%, VP16 counter -2% and RORgamma inh -11%.
Screening Cc1ccccc1OCCNC(=S)Nc1ccccc1 returned DT40 TDP1 CPT 29µM*, TDP1 block 0%, TDP1 cell noCPT 15µM*, VP16 counter 5.6µM* and RORgamma inh 3.2µM*.
CCc1nnc(NC(=O)CSc2nc(-c3ccc(F)cc3)cc(-c3ccccc3)c2C#N)s1 was read as DT40 TDP1 CPT inconclusive, TDP1 block 0%, TDP1 cell noCPT inconclusive, VP16 counter -2% and RORgamma inh -25%.
COc1ccc(OC)c(NC(=O)c2ccc3c(c2)OCO3)c1 was read as DT40 TDP1 CPT -16%, TDP1 cell noCPT 0%, VP16 counter -4% and RORgamma inh inconclusive.
For CCCCn1c(N)c(NCC)c(=O)[nH]c1=O the results were DT40 TDP1 CPT inconclusive, TDP1 block 5%, TDP1 cell noCPT 23µM*, VP16 counter 3% and RORgamma inh 9%.
For COc1ccc2c3c(ccc2c1)C(=O)/C(=C/O)CC3 the results were DT40 TDP1 CPT inconclusive and TDP1 cell noCPT 16µM*.
`COc1ccc2nc3cc(Cl)ccc3c(Nc3ccc(O)c(CN4CCN(C)CC4)c3)c2c1` gave DT40 TDP1 CPT 1.8µM* and TDP1 cell noCPT 1.5µM*.
For COc1ccc(-n2c(=O)c3c(c4cc(OC)ccc4n3C)n(Cc3ccc(F)cc3Cl)c2=O)cc1 the results were DT40 TDP1 CPT -13%, TDP1 block 6% and TDP1 cell noCPT inconclusive.
`COCCNC(=O)CN(c1cc(Cl)ccc1OC)S(C)(=O)=O` gave DT40 TDP1 CPT -18%, TDP1 block 0%, TDP1 cell noCPT -2%, VP16 counter 3% and RORgamma inh -16%.
Screening CC1Cc2ccccc2N1C(=O)CN1CCN(S(=O)(=O)c2cccs2)CC1 (centres undefined) returned DT40 TDP1 CPT inconclusive, TDP1 block 3% and TDP1 cell noCPT 15µM*.
COc1ccccc1-c1coc2c(CN3CCOCC3)c(O)ccc2c1=O was read as DT40 TDP1 CPT 13%, TDP1 cell noCPT 5%, VP16 counter 1% and RORgamma inh 1%.
Screening Cc1ccc(C)c(Oc2coc3cc(OC(=O)c4cccs4)ccc3c2=O)c1 returned DT40 TDP1 CPT 29µM* and TDP1 cell noCPT inconclusive.
